In the library only some 0.46% were active in any assay of this set; here they are far more common.
miR-21 reporter = qHTS Assay for Modulators of miRNAs and/orActivators of miR-21. HeLa miR-21 FLuc reporter, luciferase, 48 h. 340,000 tested, under 10 active. Potency, µM (highest dose often 38.3 µM), for the others: at the highest dose activity change, positive = activation, usual class: activators;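 also: % of control where 0% means no effect; miR-21 action dims this reporter so a rising signal means less miR-21 action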
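Compounds were titrated across several concentrations (up to approximately 40 uM) and incubated 48 hours with HeLa miR-21-FLuc reporter cells (miR-21 target sequence downstream of FLuc, endogenous miR-21). Readout was firefly luciferase luminescence after lytic detection reagent.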
Pin1 inh = qHTS Assay to Find Inhibitors of Pin1. Peptidyl-prolyl cis-trans isomerase NIMA-interacting 1 (Homo sapiens), Q13526. Pin1 FP peptide displacement, HiFluor488, 10 min. Potency, µM (series often up to 115 µM), for the others: top-dose activity, negative = inhibition, actives largely listed as inhibitors. actives 0.009% (n = 390,000); active = well fitted inhibition curve with a large enough effect in the polarisation, with a control signal flat, not every such curve was filed as active; inconclusive = small, poorly fitted or top-dose-only effect, or effect the other way, or a change in a side signal; inactive = no such curve, though single readings can be large or run the other way; the % refers to the polarisation; also: potency is read from the fitted curve at half-maximal effect; % is scaled to controls: 0 for no effect and ±100 for the full control effect
Target sequence (Q13526 whole entry, looked up): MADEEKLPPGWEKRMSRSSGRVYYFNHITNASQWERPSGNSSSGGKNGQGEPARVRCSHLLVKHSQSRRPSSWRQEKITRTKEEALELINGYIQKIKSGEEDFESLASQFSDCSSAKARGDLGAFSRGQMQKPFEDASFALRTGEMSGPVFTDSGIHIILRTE
PKM2 act = qHTS Assay for Activators of Human Muscle isoform 2 Pyruvate Kinase. purified PKM2, Kinase-Glo ATP luminescence, activation; response scale: 0% is enzyme alone, no compound. Pyruvate kinase PKM (Homo sapiens), P14618. actives 0.34% (n = 260,000). Potency, µM (top dose mostly 57.5 µM), for inactives: at the highest dose activation, usual class: activators; also: potency is read from the fitted curve at half-maximal effect; % is scaled to controls: 0 for no effect and ±100 for the full control effect; nearly all actives have a fitted effect of over 55% in size
Target sequence (P14618 whole entry, looked up, canonical isoform): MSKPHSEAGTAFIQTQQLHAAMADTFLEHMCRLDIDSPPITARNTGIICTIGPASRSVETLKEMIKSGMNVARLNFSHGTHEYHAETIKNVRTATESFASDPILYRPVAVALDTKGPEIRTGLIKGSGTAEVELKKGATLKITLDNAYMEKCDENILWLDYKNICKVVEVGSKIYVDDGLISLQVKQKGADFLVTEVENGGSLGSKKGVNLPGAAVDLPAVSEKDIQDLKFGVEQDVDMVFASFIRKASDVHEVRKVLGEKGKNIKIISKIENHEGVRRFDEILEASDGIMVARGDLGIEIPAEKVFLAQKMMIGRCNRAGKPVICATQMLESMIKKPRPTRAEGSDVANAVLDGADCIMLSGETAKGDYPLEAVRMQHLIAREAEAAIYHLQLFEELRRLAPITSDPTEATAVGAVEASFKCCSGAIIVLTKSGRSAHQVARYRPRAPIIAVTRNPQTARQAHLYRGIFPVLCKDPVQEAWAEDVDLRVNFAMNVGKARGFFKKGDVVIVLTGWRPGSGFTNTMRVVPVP
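ATP formation by purified human PK-M2, quantified via coupled luciferase luminescence after 1 h at room temperature with 0.1 mM ADP and 0.5 mM PEP final.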
Chronic BCR inh = qHTS Assay to Find Inhibitors of Chronic Active B-Cell Receptor Signaling | actives 0.05% (n = 340,000) | Potency, µM (titrated, usually from 46.1 µM), for inactives: at the top dose activity change, negative = inhibition, usual class: inhibitors | ABC-DLBCL IkBa-CBG/CBR reporter, luminescence ratio, 4 h; active = well fitted inhibition curve with a large enough effect in the signal ratio, with a control signal flat, not every such curve was filed as active; inconclusive = small, poorly fitted or top-dose-only effect, or effect the other way, or a change in a side signal; the % refers to the signal ratio;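 also: potency is read from the fitted curve at half-maximal effect; plate controls were basal doxycycline-induced cells for no effect and cells given 10 µM MG132 for full effect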
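Concentration-response series (up to 46 uM) were applied to TMD8 dual-reporter cells for 4 h at 37C with doxycycline. Green/red ratio, after filter-overlap correction, defined %Activity; red signal alone was normalised to basal cells and zero luminescence.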
PINK1 modulator = A Quantitative High throughput Screen to Identify Chemical Modulators of PINK1 Expression. Potency, µM (doses to about 76.6 µM), for the others: at the top dose activation (PINK1 increase), hits mostly activators. actives 0.2% (n = 410,000). AID 624263, 2012. PINK1 immunofluorescence, high-content cytometry, 24 h; active = well fitted activation curve with a large enough effect; inconclusive = small, poorly fitted or top-dose-only effect; cell line not stated here; also: potency is read from the fitted curve at half-maximal effect; % of control where 0% means no effect; nearly all actives have a fitted effect of over 65% in size
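Decision-based qHTS: stable cells, 24 h exposure to five compound concentrations, CCCP as control. Fixed cells stained for PINK1 plus nuclear, mitochondrial and cell markers, cytometer read.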
B2AR arrestin = qHTS assay of beta-arrestin-biased ligands of beta2-adrenergic receptor; AID 492947, 2010; beta-arrestin recruitment to beta2AR, cell-based reporter; Beta-2 adrenergic receptor (Homo sapiens), P07550; actives 0.02% (n = 330,000); Potency, µM (top dose mostly 46.1 µM), without a hit: top-dose activation, hits mostly activators;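 also: potency is read from the fitted curve at half-maximal effect; 0% = DMSO controls and full agonism = EC100 isoproterenol or metaproterenol; nearly all actives have a fitted effect of over 65% in size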
* = called active by the depositor; u = inconclusive; x = no result shown; [ ] = remark or other dose. Unless noted, calls follow the shape of the dose curve; as a rule, active = well fitted curve in the direction sought with a large enough effect; inconclusive = small, poorly fitted or top-dose-only effect, or another doubt; inactive = no such curve, though single readings can be large; an effect the other way counts as inactive or inconclusive.

SMILES | miR-21 reporter | Pin1 inh | PKM2 act | Chronic BCR inh | PINK1 modulator | B2AR arrestin
COc1cc(Cl)c(S(=O)(=O)N2CCCC2)cc1Cl | 4.4% | 10.8% | 9.9% | -0.9% | 1.6% | 0.0%
C/C(=N/NC(=O)COc1cc(C)ccc1C(C)C)C(=O)O | 16.6% | 0.3% | 1.5% | 10µM* | 8.9% | 0.2%
CC(C)(C)Cc1c(-c2cccc(Br)c2)nc2ccc(Br)cn12 | x | x | x | x | -0.6% | x
CCOC(=O)c1cc(-c2ccccc2)n(CCCC(=O)Nc2ccc(CC)cc2)c1C | 13.6% | 21.0% | x | 7.9% | -0.1% | x
N#C/C(=N\Nc1cccc(Cl)c1)C(=O)c1ccccc1 | 15.9% | u | -4.7% | u | 25.1µM* | 0.0%
OC1(c2cccnc2)CCN(Cc2ccc3c(c2)CN(Cc2ccc4nsnc4c2)CCO3)CC1 | x | x | x | x | -1.3% | x
CCOC(=O)c1c(-c2ccccc2)csc1NC(=O)CSc1nnc(C)s1 | 10.5% | 4.9% | u | -0.9% | 1.2% | 0.3%
CN(C)c1ccc(/C=C\C=C/c2ccnc3ccccc23)cc1 | x | x | x | x | 11.2µM* | x
CCC(Oc1ccc(F)cc1)C(=O)Nc1cc(-c2ccc(C)cc2)no1 (configuration not stated) | -0.9% | 6.0% | x | x | -0.9% | x
CC(C)Cc1nc(N2CCN(C(=O)c3ccccc3)CC2)c(C#N)c2c1CCC2 | -4.5% | u | 0.2% | -6.6% | 3.8% | -0.2%
O=C(Nc1ccccc1)C1CCN(c2ncc(-c3ccc4c(c3)OCCCO4)s2)CC1 | x | -1.7% | x | x | x | x
Cc1cc2c(cc(C(=O)OCC(=O)NCc3cccs3)n2C(C)C)o1 | 10.3% | 20.6% | 4.5% | 8.2µM* | x | -0.3%
Cc1ccc(C)c(-n2nnnc2SCC(=O)c2ccc3c(c2)NC(=O)CO3)c1 | -9.3% | 21.2% | 14.1µM* | 0.0% | -0.3% | 0.0%
CC1C(c2ccccc2)N(C)C(c2ccccc2)C(C)C1(O)C#Cc1ccccc1 (configuration not stated) | 5.8% | 13.7% | -7.7% | u | 31.6µM* | -0.6%
CSc1ccc(S(=O)(=O)N2CCC(C(=O)NCc3ccco3)CC2)cc1 | 7.3% | -1.9% | 10µM* | 8.8% | 0.6% | -0.2%
Cc1ccc(C)c(NC(=S)c2ccc3ccccc3n2)c1 | -64.8% | 0.7% | 2.8% | u | 11.3% | 0.0%
O=C(NCCc1ccccc1)C1CCN(c2nc(-c3ccc(Br)cc3)cs2)CC1 | x | 16.4% | x | x | x | x
COc1ccc2cc3c(N)nn(C(=O)c4ccccc4Cl)c3nc2c1 | u | 11.5% | 20µM* | u | -1.4% | -0.8%
CCc1c(C)nc2ncnn2c1N1CCC(C(=O)Nc2ccccc2)CC1 | 12.1% | -4.8% | -0.7% | -6.2% | 12.6µM* | 0.5%
COc1cc(N2C(=O)C=CC2=O)c(OC)cc1Cl | u | 0.6% | 8.91µM* | u | -0.6% | -0.4%
CC(C)(C)Cc1c(-c2ccc(Cl)cc2)nc2ccc(Br)cn12 | x | x | x | x | 31.6µM* | x
COc1ccccc1Cc1c(-c2ccc(OC)c(OC)c2)nc2ccc(Br)cn12 | x | x | x | x | 14.1µM* | x
Cc1cc(C)n(C(=O)/C(C#N)=N/Nc2cc(Cl)cc(Cl)c2)n1 | u | -7.2% | 1.0% | 23.2% | 25.1µM* | -0.1%
COc1cccc(C2c3c(ncn(-c4ccccc4Br)c3=N)Oc3ccc4ccccc4c32)c1 (configuration not stated) | x | 17.6% | x | x | x | x
Cc1cc(=O)c(C(=O)N(C)CCc2ccccn2)c2n1-c1ccccc1SC(c1ccsc1)C2 (configuration not stated) | x | x | x | x | -0.4% | x
SMILES | miR-21 reporter | Pin1 inh | PKM2 act | Chronic BCR inh | PINK1 modulator | B2AR arrestin
COc1ccc(CCNC(=O)C2CCN(S(C)(=O)=O)CC2)cc1OC | -3.5% | -2.9% | 8.6% | 3.3% | -0.5%[38.3 µM] | -0.1%
CCOC(=O)c1c(-c2ccc(C)o2)csc1NC(=O)CSc1nnnn1-c1ccccc1 | 0.9% | 41.3% | 7.94µM* | -5.4% | 0.1%[38.3 µM] | -0.5%
CCCSc1cc(NCCOC(=O)CCC)c([N+](=O)[O-])c2nonc12 | 11.3% | -8.3% | -0.1% | -26.0% | 1.5% | 0.2%
O=C(C(=O)N1CCCc2ccccc21)c1c[nH]c2ccccc12 | 1.0% | -2.8% | 35.5µM* | u | x | -0.3%
Cc1cnc(SCc2ccccn2)nc1C1CCCN(Cc2ccsc2)C1 (configuration not stated) | x | x | x | x | 1.5% | x
CCc1c(C)c(C#N)c2nc3ccccc3n2c1Cl | -1.0% | x | -19.0% | 8.2µM* | x | 0.3%
C=CCn1c(SCc2ccccc2)nc2scc(-c3ccc(C)o3)c2c1=O | -1.4% | -2.1% | 17.2% | -10.3% | 18.2%[38.3 µM] | -0.4%
Cn1ccnc1SCC(=O)c1ccc(Cl)cc1 | -47.5% | -3.7% | -4.9% | 17.8µM* | 1.0% | 3.7%
Cc1ccccc1-c1nc2c3ccccc3nc(=S)n2[nH]1 | -1.9% | 21.5% | x | u | 2.5% | 10µM*
CC(O)(COc1ccccc1)c1ccc2c(c1)CN(Cc1ccccn1)CCO2 (configuration not stated) | x | x | x | x | -0.7% | x
Cc1nc(N2CCC(C)CC2)c2c(C)c(C(=O)Nc3ccc(C(F)(F)F)cc3)sc2n1 | -6.0% | 7.8% | 3.1% | 1.5% | 39.8µM* | 0.0%
CCOC(=O)c1ccc(-n2c(N)c(C(=O)NCc3ccco3)sc2=S)cc1 | -7.2% | -7.3% | u | u | -7.4%[38.3 µM] | 2.9%
Cc1ccc(N/N=C(\Cc2nc3ccccc3[nH]2)c2ccccc2)cc1 | -7.4% | 0.0% | 5.9% | 23.1µM* | 12.0% | -0.4%
CN(C)c1ccc(/C=C/c2ccnc3ccccc23)c(F)c1 | x | x | x | x | 8.5% | x
Cc1cccc(C(=O)NNC2=C(C(=O)C(F)(F)F)CCC2)c1O | -9.6% | -0.6% | 2.1% | -18.5% | 15.8µM* | 0.1%
COc1ccc(-c2ccc3c(c2)S(=O)(=O)c2cccc(C(=O)NCCOc4ccccc4)c2C3=O)cc1OC | x | u | x | u | 35.5µM* | 0.0%
CC(C)Cc1nc(N2CCN(C(=O)c3ccco3)CC2)c(C#N)c2c1CCC2 | -11.0% | 18.9% | 22.4µM* | u | 0.4% | 0.2%
C=CCNC(=S)NNC(=O)COc1cccc(Cl)c1 | -16.1% | -19.4% | -1.5% | 17.8µM* | 2.0%[38.3 µM] | -0.5%
Cc1onc(-c2ccccc2)c1-c1nc2cc(Cl)ccc2c(=O)o1 | 11.2% | 5.7% | -0.9% | 12.6µM* | 3.3% | -0.9%
CCOC(=O)c1cc(-c2ccccc2)n(CCC(=O)Nc2ccc(C(F)(F)F)cc2)c1C | u | 8.3% | x | u | 39.8µM* | x

Screens as filed in PubChem.
